Legend:
Assay in all cases: PBM; 200 nM protein, PBS
Details in all cases: dsDNA, one strand shown
[1] = target: ALX1 (Homo sapiens, UniProt Q15699 118-204, L144V)
[2] = target: ALX1 (Homo sapiens, UniProt Q15699 118-204, L144R)
[3] = target: ALX1 (Homo sapiens, UniProt Q15699 118-204)
ALX1 (Homo sapiens, UniProt Q15699 118-204), sequence (Q15699 118-204): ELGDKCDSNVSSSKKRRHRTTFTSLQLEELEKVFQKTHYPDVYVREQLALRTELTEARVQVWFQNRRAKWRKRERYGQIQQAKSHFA

ALX1 (Homo sapiens, UniProt Q15699 118-204, L144V), sequence (Q15699 118-204 L144V): as the sequence (Q15699 118-204) above, with L27V counted along it
ALX1 (Homo sapiens, UniProt Q15699 118-204, L144R), sequence (Q15699 118-204 L144R): as the sequence (Q15699 118-204) above, with L27R counted along it

Sequence	binding signal [1]	binding signal [2]	binding signal [3]
GGCTAGGA	6.64 upbm affinity estimate (log intensity, higher = more binding, comparable within an allelic series)	6.63 upbm affinity estimate (log intensity, higher = more binding, comparable within an allelic series)	6.34 upbm affinity estimate (log intensity, higher = more binding, comparable within an allelic series)
CCTTTAAC	8.41 upbm affinity estimate (log intensity, higher = more binding, comparable within an allelic series)	8.36 upbm affinity estimate (log intensity, higher = more binding, comparable within an allelic series)	8.65 upbm affinity estimate (log intensity, higher = more binding, comparable within an allelic series)
CACCTTCG	6.61 upbm affinity estimate (log intensity, higher = more binding, comparable within an allelic series)	6.38 upbm affinity estimate (log intensity, higher = more binding, comparable within an allelic series)	6.33 upbm affinity estimate (log intensity, higher = more binding, comparable within an allelic series)
ACCCGCTC	6.49 upbm affinity estimate (log intensity, higher = more binding, comparable within an allelic series)	6.49 upbm affinity estimate (log intensity, higher = more binding, comparable within an allelic series)	6.43 upbm affinity estimate (log intensity, higher = more binding, comparable within an allelic series)
GAGGAGCC	6.5 upbm affinity estimate (log intensity, higher = more binding, comparable within an allelic series)	6.54 upbm affinity estimate (log intensity, higher = more binding, comparable within an allelic series)	6.27 upbm affinity estimate (log intensity, higher = more binding, comparable within an allelic series)
GCACCAGC	6.41 upbm affinity estimate (log intensity, higher = more binding, comparable within an allelic series)	6.46 upbm affinity estimate (log intensity, higher = more binding, comparable within an allelic series)	6.19 upbm affinity estimate (log intensity, higher = more binding, comparable within an allelic series)
CGCCGAGA	6.15 upbm affinity estimate (log intensity, higher = more binding, comparable within an allelic series)	6.32 upbm affinity estimate (log intensity, higher = more binding, comparable within an allelic series)	6.31 upbm affinity estimate (log intensity, higher = more binding, comparable within an allelic series)
CGACTGCC	6.48 upbm affinity estimate (log intensity, higher = more binding, comparable within an allelic series)	6.43 upbm affinity estimate (log intensity, higher = more binding, comparable within an allelic series)	6.37 upbm affinity estimate (log intensity, higher = more binding, comparable within an allelic series)
AAAAATGT	8.02 upbm affinity estimate (log intensity, higher = more binding, comparable within an allelic series)	8.01 upbm affinity estimate (log intensity, higher = more binding, comparable within an allelic series)	8.15 upbm affinity estimate (log intensity, higher = more binding, comparable within an allelic series)
GTTATACA	8.24 upbm affinity estimate (log intensity, higher = more binding, comparable within an allelic series)	8.23 upbm affinity estimate (log intensity, higher = more binding, comparable within an allelic series)	8.43 upbm affinity estimate (log intensity, higher = more binding, comparable within an allelic series)
AATGAATG	9.18 upbm affinity estimate (log intensity, higher = more binding, comparable within an allelic series)	9 upbm affinity estimate (log intensity, higher = more binding, comparable within an allelic series)	9.33 upbm affinity estimate (log intensity, higher = more binding, comparable within an allelic series)
TCTGTTAA	8.7 upbm affinity estimate (log intensity, higher = more binding, comparable within an allelic series)	8.61 upbm affinity estimate (log intensity, higher = more binding, comparable within an allelic series)	9.01 upbm affinity estimate (log intensity, higher = more binding, comparable within an allelic series)
ATTTGTAA	9.13 upbm affinity estimate (log intensity, higher = more binding, comparable within an allelic series)	8.97 upbm affinity estimate (log intensity, higher = more binding, comparable within an allelic series)	9.47 upbm affinity estimate (log intensity, higher = more binding, comparable within an allelic series)
ATTATTGA	10.4 upbm affinity estimate (log intensity, higher = more binding, comparable within an allelic series)	10.3 upbm affinity estimate (log intensity, higher = more binding, comparable within an allelic series)	10.8 upbm affinity estimate (log intensity, higher = more binding, comparable within an allelic series)
AGCAATAT	8.17 upbm affinity estimate (log intensity, higher = more binding, comparable within an allelic series)	8.11 upbm affinity estimate (log intensity, higher = more binding, comparable within an allelic series)	8.09 upbm affinity estimate (log intensity, higher = more binding, comparable within an allelic series)
CTCCTGGA	6.55 upbm affinity estimate (log intensity, higher = more binding, comparable within an allelic series)	6.53 upbm affinity estimate (log intensity, higher = more binding, comparable within an allelic series)	6.48 upbm affinity estimate (log intensity, higher = more binding, comparable within an allelic series)
AGATCATC	7.78 upbm affinity estimate (log intensity, higher = more binding, comparable within an allelic series)	7.76 upbm affinity estimate (log intensity, higher = more binding, comparable within an allelic series)	7.9 upbm affinity estimate (log intensity, higher = more binding, comparable within an allelic series)

Reference: publication PMC11006913
